Test results as given in PubChem BioAssay (EPA / NIEHS).
“And” between values parts separate entries of the source, which are not always exact repeats. Equal entries are not always repeated. Some compounds were tested as several samples or in several runs, with calls that do not always agree. The source made the active and inactive calls. Rule for the calls: active = hit-call score of the fitted dose curve at least 0.9, where 1 is the maximum; inactive = score below 0.9.

read-out: Intercellular Adhesion Molecule 1 (ICAM1), ICAM1 (gene 3383); experiment: BSK_3C_ICAM1: BioMAP Diversity Plus: 3C Assay for Intercellular Adhesion Molecule 1 (ICAM1) Biomarker Activity (AID 2283003); details: primary human endothelial cells (HUVEC); actives raise or lower the signal
Protocol: BSK_3C is a cell-based, multiplexed-readout assay that uses umbilical vein endothelium, a human vascular primary cell, with measurements taken at 24 hours after chemical dosing in a 96-well plate.BSK_3C_ICAM1 is an assay component measured in the BSK_3C assay. It measures ICAM-1 antibody related to regulation of gene expression using ELISA technology.Data from the assay component BSK_3C_ICAM1 was analyzed into 1 assay endpoint. This assay endpoint, BSK_3C_ICAM1, was analyzed with bidirectional fitting relative to DMSO as the negative control and baseline of activity. Using a type of binding reporter, gain or loss-of-signal activity can be used to understand changes in the signaling as they relate to the gene ICAM1. Furthermore, this assay endpoint can be referred to as a primary readout, because this assay has produced multiple assay endpoints where this one serves a signaling function. To generalize the intended target to other relatable targets, this assay endpoint is annotated to the cell adhesion molecules intended target family, where the subfamily is Immunoglobulin CAM.
The levels of cell surface (or secreted, indicated by the prefix "s") biomarker endpoints were measured by ELISA. Overt cytotoxicity to cells in confluent adherent cultures (all systems other than the BT system) was assessed by measuring total protein levels using sulforhodamine B (SRB) staining in parallel cultures at the time of biomarker measurements, indicated as SRB endpoints. For proliferation assays for adherent cell types, individual cell types are cultured at sub-confluence and relative cell numbers quantified by SRB staining at time points optimized for each system (48 h: 3C and CASM3C systems; 72 h: BT and HDF3CGF systems; 96 h: SAg system). SRB was performed by staining cells with 0.1% SRB after fixation with 10% TCA and reading wells at 560 nm.Viability and proliferation of PBMC (T cells) was quantified by Alamar Blue reduction for the SAg and BT systems. For PBMC viability (referred to as PBMC Cytotoxicity within the assay endpoint names), cells were plated (75,000/well in a 96-well plate) and then chemical samples added for 1 h before addition of activators, SEB and TSST-1 (20 ng/mL final concentration each). Cells were incubated for 90 h. Then, Alamar Blue (20 uL/well) (Invitrogen, Cat DAL1100) was added for 6 h, and the plates were read with a fluorescence microplate reader at 546/580 nm (excitation/emission). For PBMC proliferation, cells were plated and activated as above but incubated for only 16 h prior to addition of Alamar Blue. Plates were read after 6 h.

Compound	outcome	AC50
CCCCCCCCCCCC#N	inactive	–
[Cd+2].[Cl-].[Cl-]	inactive	–
N#CCCCCC#N	inactive	–
O=S(=O)(c1ccccc1)c1ccccc1	inactive	–
CC(C)CCCCCCCOC(=O)c1ccccc1C(=O)OCCCCCCCC(C)C	inactive	–
CC(=O)/C=C/c1ccccc1	inactive	–
Nc1ccc(-c2ccc(N)c(N)c2)cc1N	inactive	–
CC(C)(c1cc(Cl)c(O)c(Cl)c1)c1cc(Cl)c(O)c(Cl)c1	–	29.4 µM (active)
CC(C)CCCCCCCOP(=O)(Oc1ccccc1)Oc1ccccc1	–	20 µM (active)
O=[N+]([O-])C=Cc1ccccc1	–	7.32 µM (active)
Clc1ccc(-c2ccccc2)cc1	inactive	–
CCCOC(=O)c1ccccc1C(=O)OCCC	inactive	–
CCC(C)c1cc([N+](=O)[O-])cc([N+](=O)[O-])c1OC(=O)C=C(C)C (centres undefined)	–	30.4 µM (active)
O=c1[nH]c(Cl)c(Cl)cc1Cl	inactive	–
O=c1c2ccccc2c(=O)c2c1cc(Cl)c1[nH]c3c([nH]c12)c(Cl)cc1c(=O)c2ccccc2c(=O)c13	inactive	–
CC(C)(C)C(=O)CCl	inactive	–
Cc1ccc(OP(=O)(Oc2ccc(C)cc2)Oc2ccc(C)cc2)cc1 (tested in a mixture with another compound)	inactive	–
O=[N+]([O-])c1ccc(Cl)cc1	inactive	–
CC(C)(C)C(O)C(Oc1ccc(-c2ccccc2)cc1)n1cncn1 (centres undefined)	inactive	–

Compound	outcome	AC50
O=C1C(Cl)=C(Cl)C(=O)C(Cl)=C1Cl	–	25.4 µM (active)
O=C(O)CCCc1ccc(N(CCCl)CCCl)cc1	inactive	20 µM (active)
C=CCN(CC=C)C(=O)C(Cl)Cl	inactive	–
CC1(C)[C@H](C(=O)O[C@H](C#N)c2cccc(Oc3ccccc3)c2)[C@@H]1C=C(Br)Br	inactive	–
O=C1C=CC(=O)C=C1	–	20 µM (active) and 28.6 µM (active)
O=P1(NCCCl)OCCCN1CCCl (centres undefined)	inactive	–
c1ccc(Nc2ccc3ccccc3c2)cc1	–	30.6 µM (active)
CCCC[N+](CCCC)(CCCC)CCCC	inactive	–
C=CC(=O)OCC(CC)CCCC (centres undefined)	inactive	–
Oc1ccc(C2(c3ccc(O)cc3)c3ccccc3-c3ccccc32)cc1	–	32.5 µM (active) and 22.6 µM (active)
Oc1cc(Cl)ccc1Cl	inactive	–
O=C(CCl)c1ccccc1	–	7.82 µM (active)
COc1ccc(CO)cc1	inactive	–
COCC(=O)N(c1c(C)cccc1C)N1CCOC1=O	inactive	–
CNC(=O)Oc1cc(C)c(SC)c(C)c1	inactive	–
COC(C)(C)CCC[C@H](C)C/C=C/C(C)=C/C(=O)OC(C)C	–	30.4 µM (active)
CCc1cc(C)cc(CC)c1-c1c(OC(=O)C(C)(C)C)n2n(c1=O)CCOCC2	inactive	–
CC(C)COP(=O)(OCC(C)C)OCC(C)C	inactive	–
O=[N+]([O-])O	inactive	–
